The text below walks through data of PubChem BioAssay (NCI).

This is part of a sample that, as a whole, favours compounds with a hit. Of some 83,000 tested, about 20% had one in any assay.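 Interpretation: 100, growth as untreated; towards 0, rising growth inhibition; 0, no net growth; 0 to -100, cell death. Compounds scoring below 10 were considered active.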 A number with no mark means an inactive call. Calls of active or inactive are those of the source.

Among the test systems are DU-145 prostate; K-562 leukemia; MALME-3M melanoma; MDA-MB-231 breast; RXF 393 renal; SF-268 CNS; SF-539 CNS; UACC-257 melanoma; M14 melanoma; HCT-15 colon; HT29 colon; SNB-75 CNS; SNB-19 CNS; U251 CNS; PC-3 prostate; SK-MEL-5 melanoma; UACC-62 melanoma; LOX IMVI melanoma; SK-MEL-28 melanoma.
Test in all cases: NCI-60 one-dose screen, 48 h (100 = growth as untreated, 0 = no growth, -100 = all killed)
Holding throughout (details): 10 µM unless noted

With `N#CC1=C(N)Oc2nc[nH]c(=O)c2C1c1cccs1` (stereo not drawn), the growth was 107% in the assay on DU-145 prostate; 104% in the assay on K-562 leukemia; 112% in the assay on MALME-3M melanoma; 106% in the assay with MDA-MB-231 breast; 97.8% in the assay with RXF 393 renal; 108% with SF-268 CNS. For the same molecule, the growth with SF-539 CNS is 101%; in the assay on UACC-257 melanoma it was 98.4%; in the assay on M14 melanoma, 111%; in the assay with HCT-15 colon it was 99.8%; with HT29 colon, 99%; in the assay with SNB-75 CNS, 92.6%. Further, the growth in the assay with SNB-19 CNS was 104%; in the assay on U251 CNS, 96.3%; in the assay with PC-3 prostate, 97.9%; with SK-MEL-5 melanoma it was 102%; in the assay with UACC-62 melanoma, 104%; with LOX IMVI melanoma, 100%. The growth in the assay on SK-MEL-28 melanoma was 102%.

In the case of `CNCCCNc1ccnc2cc(Cl)ccc12`, the growth is -5.31% (active) with DU-145 prostate; 2.22% (active) in the assay on K-562 leukemia; -90.3% (active) with MALME-3M melanoma; -33.8% (active) in the assay on MDA-MB-231 breast; -63.3% (active) in the assay on RXF 393 renal; -29.5% (active) with SF-268 CNS. Moreover, the growth was -66.7% (active) in the assay with SF-539 CNS; -87.5% (active) in the assay with UACC-257 melanoma; -32.6% (active) in the assay with M14 melanoma; 6.57% (active) in the assay on HCT-15 colon; -33.1% (active) with HT29 colon; -52.8% (active) in the assay on SNB-75 CNS. For the same molecule, the growth was -1.63% (active) with SNB-19 CNS; 0.589% (active) in the assay with U251 CNS; 1.91% (active) in the assay on PC-3 prostate; -96.1% (active) in the assay with SK-MEL-5 melanoma; -75.2% (active) in the assay on UACC-62 melanoma; -49.8% (active) in the assay on LOX IMVI melanoma. In the assay with SK-MEL-28 melanoma, the growth was -96.3% (active).

For `CN(C)c1ccc(N2Cc3ccccc3OC3=C2C(=O)c2c(O)ccc(O)c2C3=O)cn1`, the growth in the assay with DU-145 prostate was -97.3% (active); in the assay with K-562 leukemia, -20.8% (active); in the assay on MALME-3M melanoma, -76.9% (active); with MDA-MB-231 breast, -93.6% (active); in the assay on RXF 393 renal it was -87% (active); with SF-268 CNS it was -32.5% (active). Further, the growth with SF-539 CNS is -63% (active); in the assay on UACC-257 melanoma it was -89.9% (active); with M14 melanoma it was -88.6% (active); in the assay on HCT-15 colon, -64.4% (active); with HT29 colon, -50.8% (active); with SNB-75 CNS, 0.378% (active). For the same molecule, the growth with SNB-19 CNS is 6.23% (active); in the assay with U251 CNS, -15.7% (active); in the assay on PC-3 prostate, -4.29% (active); in the assay with SK-MEL-5 melanoma, -81.3% (active); with UACC-62 melanoma, -87.4% (active); in the assay on LOX IMVI melanoma, -68.1% (active). Further, the growth with SK-MEL-28 melanoma is -82.8% (active).

On to `Cc1ccc(Nc2nc(NCCO)c3ccccc3n2)cc1C`, for which the growth was -14.6% (active) with DU-145 prostate; 11.1% with K-562 leukemia; 43.8% in the assay with MALME-3M melanoma; 12.6% in the assay on MDA-MB-231 breast; 42.5% in the assay with RXF 393 renal; 20.1% in the assay on SF-268 CNS. In addition, the growth in the assay on SF-539 CNS was 7% (active); with UACC-257 melanoma, 62%; in the assay with M14 melanoma it was 24.4%; in the assay with HCT-15 colon, 15.6%; with HT29 colon, 12.9%; in the assay with SNB-75 CNS, 39.6%. Further, the growth was 57% in the assay on SNB-19 CNS; 15.1% in the assay with U251 CNS; 35.7% with PC-3 prostate; -18.6% (active) with SK-MEL-5 melanoma; 35.7% in the assay with UACC-62 melanoma; 8.62% (active) in the assay with LOX IMVI melanoma. In addition, the growth in the assay on SK-MEL-28 melanoma was 52.5%.

As for `CC1C2CCC(C2)C1COCCOCCO` (stereo not drawn), the growth is 114% in the assay with DU-145 prostate; 109% in the assay with K-562 leukemia; 107% with MALME-3M melanoma; 113% in the assay with MDA-MB-231 breast; 116% with RXF 393 renal; 112% with SF-268 CNS. For the same molecule, the growth with SF-539 CNS is 96.7%; with UACC-257 melanoma, 87.8%; in the assay with M14 melanoma, 112%; in the assay with HCT-15 colon, 98.3%; with HT29 colon, 102%; with SNB-75 CNS it was 109%. In addition, the growth with SNB-19 CNS is 123%; in the assay with U251 CNS it was 91.9%; in the assay on PC-3 prostate, 101%; with SK-MEL-5 melanoma it was 106%; in the assay with UACC-62 melanoma, 104%; with LOX IMVI melanoma, 94.9%. In addition, the growth in the assay with SK-MEL-28 melanoma was 109%.

As for `O=C(C=P(c1ccccc1)(c1ccccc1)c1ccccc1)CCl`, the growth is -36.5% (active) in the assay on DU-145 prostate; -6.42% (active) with K-562 leukemia; -69.7% (active) with MALME-3M melanoma; 16.2% with MDA-MB-231 breast; -71.1% (active) with RXF 393 renal; -12.2% (active) in the assay with SF-268 CNS. The growth in the assay with SF-539 CNS is -20% (active); in the assay on UACC-257 melanoma it was -73.5% (active); in the assay on M14 melanoma, -61.5% (active); with HCT-15 colon it was -18.2% (active); in the assay on HT29 colon, -54.2% (active); in the assay on SNB-75 CNS, 7.49% (active). In addition, the growth is 69.1% with SNB-19 CNS; 34.7% with U251 CNS; 8.54% (active) in the assay on PC-3 prostate; -4.76% (active) with SK-MEL-5 melanoma; -78.3% (active) in the assay on UACC-62 melanoma; -85.5% (active) in the assay on LOX IMVI melanoma. Also, the growth in the assay on SK-MEL-28 melanoma was -6.08% (active).

Take `COc1ccc(C2=CC(c3ccc(OC)cc3Br)N3C=CSC3=N2)cc1` (stereo not drawn): the growth was 66.2% in the assay with DU-145 prostate; 9.34% (active) in the assay on K-562 leukemia; 89.9% with MALME-3M melanoma; 75% in the assay on MDA-MB-231 breast; 84.6% in the assay on RXF 393 renal; 77.1% in the assay on SF-268 CNS. Also, the growth with SF-539 CNS is 77.5%; with UACC-257 melanoma it was 80%; with M14 melanoma it was 25.2%; in the assay with HCT-15 colon, 27.5%; in the assay with HT29 colon, -6.33% (active); in the assay on SNB-75 CNS it was 63.7%. The growth is 62.3% in the assay with SNB-19 CNS; 37.2% in the assay with U251 CNS; 50.4% with PC-3 prostate; 78.7% in the assay on SK-MEL-5 melanoma; 71.2% in the assay on UACC-62 melanoma; 16.6% in the assay with LOX IMVI melanoma. In addition, in the assay with SK-MEL-28 melanoma, the growth is 84%.
